A short description of assay [1]: qHTS assay to identify small molecule antagonists of the estrogen receptor alpha (ER-alpha) signaling pathway using the BG1 cell line in the presence of 0.1 nM 17-beta-estradiol - cell viability counter screen (AID 1259241). Also: nearly all actives have a fitted effect of over 40% in size. Also: potency is read from the fitted curve at half-maximal effect. A digest of the protocol: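 The cell line endogenously expresses full-length ER-alpha and carries four EREs driving luciferase. Cells are cultured 5 days hormone-free, treated 22 hr with compounds and 0.1 nM estradiol, then viability is read by fluorescence.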
On the technique in general: Quantitative high-throughput screening tests each substance at several concentrations.

Assay [2] is described as follows: qHTS assay to identify small molecule antagonists of the androgen receptor (AR) signaling pathway using the MDA cell line in the presence of 0.5 nM R1881 - cell viability counter screen (AID 1259242). Also: nearly all actives have a fitted effect of over 45% in size. Also: potency is read from the fitted curve at half-maximal effect. Put shortly:
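Cytotoxicity toward MDA-kb2 cells is measured by CellTiter-Fluor live-cell protease fluorescence after 16 hr compound exposure at 37C in the presence of 0.5 nM R1881 stimulator.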

Assay [3] addresses Estrogen receptor (Homo sapiens) (UniProt P03372). The assay can be described thus: qHTS assay to identify small molecule antagonists of the estrogen receptor alpha (ER-alpha) signaling pathway using the BG1 cell line in the presence of 0.1 nM 17-beta-estradiol (AID 1259244). Also: potency is read from the fitted curve at half-maximal effect; nearly all actives have a fitted effect of over 50% in size. Put shortly: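 After 5 days in hormone-depleted medium (charcoal-stripped serum, no phenol red), VM7Luc4E2 cells were seeded, incubated 24 h, then co-treated with compound and 0.1 nM (final) estradiol for 22 h before luminescence detection.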

A short description of assay [4]: qHTS assay to identify small molecule HDAC inhibitors (AID 1259364). Also: top concentration of the series differs between compounds; nearly all actives have a fitted effect of over 45% in size. A digest of the protocol:
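Homogeneous cell-based luminescent assay of endogenous class I/II HDAC activity; HCT-116 cells, 2 h compound exposure, 30 min HDAC-Glo development at RT.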

A short description of assay [5]: qHTS assay to identify small molecule agonists of the sonic hedgehog signaling (Shh) pathway - cell viability counter screen (AID 1259366). Also: nearly all actives have a fitted effect of over 50% in size. Also: potency is read from the fitted curve at half-maximal effect. Put shortly:
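Viability measured fluorometrically (CellTiter-Fluor, 1hr, 37C) in 3T3 Gli1-Luc reporter cells after 23hr compound exposure within a 24hr incubation at 37C/5% CO2.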

The nature of assay [6]: qHTS assay to identify small molecule antagonists of the sonic hedgehog signaling (Shh) pathway - cell viability counter screen (AID 1259367). Also: nearly all actives have a fitted effect of over 55% in size. Also: potency is read from the fitted curve at half-maximal effect. A digest of the protocol:
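After a 4 hr settling period, 3T3 Gli1-Luc cells were treated with DMSO-dissolved chemicals and conditioned medium, kept 24 hr at 37C in 5% CO2, and assayed for viability by CellTiter-Fluor fluorescence following 1 hr reagent incubation.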

The nature of assay [7]: qHTS assay to identify small molecule antagonists of the sonic hedgehog signaling (Shh) pathway (AID 1259369; calls by dose curve; also: nearly all actives have a fitted effect of over 45% in size; also: potency is read from the fitted curve at half-maximal effect). Put shortly: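 Inhibition of Shh signalling is measured as reduced Gli1-response-element firefly luciferase output in an NIH/3T3-derived stable reporter clone stimulated with conditioned medium for 24hr.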
Assay [8] can be described thus: qHTS assay to identify small molecule agonists of the androgen receptor (AR) signaling pathway in the presence of an antagonist - cell viability counter screen (AID 1259379). Also: nearly all actives have a fitted effect of over 25% in size. Also: potency is read from the fitted curve at half-maximal effect. A digest of the protocol: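 Fluorescence from CellTiter-Fluor, added after 15 hr and read 1 hr later, gave cell viability. Cells were MDA-kb2 exposed to compounds (15 concentrations) in the presence of 3.0uM nilutamide at 37C, 0% CO2.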

Assay [9] is described as follows: qHTS assay to identify small molecule agonists of the estrogen receptor beta (ER-beta) signaling pathway - cell viability counter screen (AID 1259380). Also: nearly all actives have a fitted effect of over 30% in size. Also: potency is read from the fitted curve at half-maximal effect. A digest of the protocol: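 Same-well viability counter screen. Cells: ER-beta-UAS-bla HEK293T, plated 6 hr before compound, in 2% charcoal-stripped FBS. Compound exposure 16 hr, 37C; viability by CellTiter-Glo luminescence after 30 min at room temperature.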

Assay [10] can be described thus: qHTS assay to identify small molecule antagonists of the estrogen receptor beta (ER-beta) signaling pathway - cell viability counter screen (AID 1259382). Also: nearly all actives have a fitted effect of over 55% in size. Also: potency is read from the fitted curve at half-maximal effect. Put shortly:
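Following a 6 hr plating period, HEK293T cells carrying a UAS-driven beta-lactamase reporter under ER-beta control received compounds and 1nM E2 (final). After 16 hr at 37C and 2 hr substrate loading, CellTiter-Glo luminescence indicated viability.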

Assay [11] concerns the target Estrogen receptor (Homo sapiens) (UniProt P03372). The assay can be described thus: qHTS assay to identify small molecule agonists of the estrogen receptor alpha (ER-alpha) signaling pathway in the presence of an antagonist (AID 1259383; calls by dose curve; also: top concentration of the series differs between compounds; nearly all actives have a fitted effect of over 15% in size). A digest of the protocol: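 Cells are hormone-deprived for 5 days (charcoal-stripped FBS, no phenol red), plated for 24hr, spiked with 10.0nM ICI-182,780, then dosed at 15 concentrations. After 22hr at 37C, ONE-Glo luminescence reports ERE-luciferase activity.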

The target of assay [12] is Thyrotropin receptor (Homo sapiens) (UniProt P16473). The assay can be described thus: qHTS assay to identify small molecule antagonists of the thyroid stimulating hormone receptor (TSHR) signaling pathway (AID 1259385; calls by dose curve; also: nearly all actives have a fitted effect of over 20% in size; also: potency is read from the fitted curve at half-maximal effect). Put shortly:
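TSHR-HEK293 cells were plated and held 18 h at 37C/5% CO2, then given compound plus Ro20-1724 and stimulated with TSH at 1.5 ng/mL final. After 30 min at room temperature, cAMP was detected with cAMP-d2/anti-cAMP-cryptate (1 h) by fluorescence.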

A short description of assay [13]: qHTS assay to identify small molecule agonists of the estrogen receptor alpha (ER-alpha) signaling pathway in the presence of an antagonist - cell viability counter screen (AID 1259386).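 Also: cells exposed to compounds for 22 h at 37 °C before the viability read; nearly all actives have a fitted effect of over 30% in size.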 Also: potency is read from the fitted curve at half-maximal effect. Put shortly: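 Cells are starved of estrogens for 5 days in charcoal-stripped serum, seeded for 24hr and co-treated with ICI-182,780 (10.0nM final) and test compounds. After 22hr at 37C, viability is read as CellTiter-Fluor fluorescence.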

Assay [14] in a line: qHTS assay to identify small molecule HDAC inhibitors - cell viability counter screen (AID 1259365). Also: series mostly up to about 92 µM; nearly all actives have a fitted effect of over 50% in size. Put shortly: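 Viability readout: CellTiter-Glo luminescence. Wild-type HCT-116 cells, 2hr compound treatment following overnight attachment at 37 C.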
The nature of assay [15]: qHTS assay to identify small molecule agonists of the sonic hedgehog signaling (Shh) pathway (AID 1259368; calls by dose curve;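 also: NIH/3T3-derived 3T3Gli1-Luc cells carrying a stable Gli1-driven firefly luciferase reporter; series mostly up to about 92 µM; nearly all actives have a fitted effect of over 15% in size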). Put shortly:
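Steps: seed 3T3 Gli1-Luc cells, incubate 4 hr at 37 C, pin-transfer compounds in DMSO alongside a positive control, incubate 24 hr, add luciferase detection reagent, wait 30 min at room temperature, read luminescence.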

Assay [16] has as its target Estrogen receptor beta (Homo sapiens) (UniProt Q92731). The assay can be described thus: qHTS assay to identify small molecule agonists of the estrogen receptor beta (ER-beta) signaling pathway (AID 1259377; active = well fitted activation curve with a large enough effect in the signal ratio in the repeat runs, not every such curve was filed as active; the % refers to the signal ratio). A digest of the protocol:
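A UAS-controlled beta-lactamase reporter in ER-beta-UAS-bla HEK293T cells reports receptor activation. Compounds act for 16 hr at 37C in 2% charcoal-stripped serum, and a FRET substrate is read by fluorescence after 2 hours.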

Assay [17] in a line: qHTS assay to identify small molecule agonists or antagonists of the thyroid stimulating hormone receptor (TSHR) signaling pathway - wild type cell line counter screen (AID 1259384; calls by dose curve). Put shortly: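 Wild-type HEK293 cells were plated 18 h at 37 C/5% CO2, pin-dosed with compound plus Ro20-1724 medium, held 30 min at room temperature, then given cAMP-d2 and anti-cAMP-cryptate; fluorescence was read after 1 h. Fifteen concentrations, triplicate.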

We go through seven compounds from PubChem BioAssay (Tox21).

Inconclusive results are not listed. Active and inactive are the calls of the source. Unless noted, calls follow the shape of the dose curve; as a rule, active = well fitted curve in the direction sought with a large enough effect in the repeat runs; inconclusive = weak or mixed curves; inactive = no such curve, though single readings can be large; an effect the other way counts as inactive or inconclusive.

Estrogen receptor (Homo sapiens), sequence (P03372 whole entry, looked up): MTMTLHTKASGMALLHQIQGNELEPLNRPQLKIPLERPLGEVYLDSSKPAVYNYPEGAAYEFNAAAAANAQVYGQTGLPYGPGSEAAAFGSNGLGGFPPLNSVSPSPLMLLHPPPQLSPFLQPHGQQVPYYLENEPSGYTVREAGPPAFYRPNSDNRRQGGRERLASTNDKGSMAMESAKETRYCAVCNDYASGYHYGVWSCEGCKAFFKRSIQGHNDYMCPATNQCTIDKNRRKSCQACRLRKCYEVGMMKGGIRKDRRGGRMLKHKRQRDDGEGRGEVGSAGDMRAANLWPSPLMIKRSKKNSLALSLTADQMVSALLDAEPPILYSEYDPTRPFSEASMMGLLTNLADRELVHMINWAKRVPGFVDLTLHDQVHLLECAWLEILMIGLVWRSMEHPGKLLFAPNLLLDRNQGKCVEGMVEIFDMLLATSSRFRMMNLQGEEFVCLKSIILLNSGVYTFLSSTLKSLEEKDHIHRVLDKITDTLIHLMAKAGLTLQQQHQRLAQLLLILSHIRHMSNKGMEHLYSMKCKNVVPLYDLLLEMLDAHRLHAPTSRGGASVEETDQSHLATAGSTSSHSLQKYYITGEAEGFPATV
Thyrotropin receptor (Homo sapiens), sequence (P16473 whole entry, looked up): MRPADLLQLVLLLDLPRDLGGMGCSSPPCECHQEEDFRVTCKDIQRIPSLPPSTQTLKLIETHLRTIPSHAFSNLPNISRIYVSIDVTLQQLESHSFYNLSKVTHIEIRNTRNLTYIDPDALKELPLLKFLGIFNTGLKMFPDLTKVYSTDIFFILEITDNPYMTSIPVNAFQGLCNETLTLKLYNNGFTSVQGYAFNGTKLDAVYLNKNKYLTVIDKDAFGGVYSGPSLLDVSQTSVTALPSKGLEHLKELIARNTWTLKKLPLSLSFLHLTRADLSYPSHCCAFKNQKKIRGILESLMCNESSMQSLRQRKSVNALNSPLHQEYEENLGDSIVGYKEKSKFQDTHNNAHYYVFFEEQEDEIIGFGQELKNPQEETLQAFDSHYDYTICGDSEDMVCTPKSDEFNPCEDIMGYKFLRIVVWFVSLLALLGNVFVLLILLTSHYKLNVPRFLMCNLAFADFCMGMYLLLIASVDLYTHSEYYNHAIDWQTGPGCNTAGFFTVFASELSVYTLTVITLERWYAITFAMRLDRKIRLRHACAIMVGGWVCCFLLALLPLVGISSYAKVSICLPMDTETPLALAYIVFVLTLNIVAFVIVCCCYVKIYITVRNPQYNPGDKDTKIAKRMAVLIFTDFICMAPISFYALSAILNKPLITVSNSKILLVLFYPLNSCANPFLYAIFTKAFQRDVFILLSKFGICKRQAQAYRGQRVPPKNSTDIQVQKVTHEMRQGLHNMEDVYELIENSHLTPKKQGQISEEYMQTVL
Estrogen receptor beta (Homo sapiens), sequence (Q92731 whole entry, looked up): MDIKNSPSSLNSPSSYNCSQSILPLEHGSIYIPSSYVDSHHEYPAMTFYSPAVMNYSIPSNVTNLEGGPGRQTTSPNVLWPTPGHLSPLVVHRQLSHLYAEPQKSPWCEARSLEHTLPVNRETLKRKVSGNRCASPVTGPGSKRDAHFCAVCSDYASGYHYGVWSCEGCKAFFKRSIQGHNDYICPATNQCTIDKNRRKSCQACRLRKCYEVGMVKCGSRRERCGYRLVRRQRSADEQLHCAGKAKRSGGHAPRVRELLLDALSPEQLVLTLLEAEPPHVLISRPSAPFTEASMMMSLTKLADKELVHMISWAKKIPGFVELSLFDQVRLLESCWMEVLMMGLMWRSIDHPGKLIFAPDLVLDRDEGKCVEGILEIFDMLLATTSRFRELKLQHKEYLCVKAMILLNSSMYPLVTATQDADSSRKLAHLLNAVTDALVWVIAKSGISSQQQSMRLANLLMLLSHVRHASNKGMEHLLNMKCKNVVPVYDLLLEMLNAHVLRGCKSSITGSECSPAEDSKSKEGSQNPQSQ

`O=[N+]([O-])c1cc(C(F)(F)F)c(Cl)c([N+](=O)[O-])c1Nc1ncc(C(F)(F)F)cc1Cl`: the Potency was 21.7 µM (active) in assay [1]; 4.86 µM (active) in [2]; 24.3 µM (active) in assay [3]; 4.33 µM (active) in assay [5]; 6.11 µM (active) in [6]; 3.86 µM (active) in assay [7]. Further, the Potency in assay [8] was 6.11 µM (active); in [9], 6.86 µM (active); in assay [10], 8.63 µM (active); in assay [12] it was 61.1 µM (active); in assay [13], 30.6 µM (active). Further, the Potency entry in assay [4] and in [11] was “inactive” each time.

`CNC(=O)CSP(=O)(OC)OC`: the Potency entry in [1], in assay [2], in [4], in assay [14], in assay [5] and in [6] was “inactive” throughout. The Potency result in [15], in [7], in [16], in [8], in assay [9] and in assay [10] was “inactive” throughout. For the same compound, the Potency entry in [11], in [17], in assay [12] and in assay [13] was “inactive” each time.

For `[F][Sn]([c]1ccccc1)([c]1ccccc1)[c]1ccccc1`, the Potency is 24.3 µM (active) in assay [1]; 2.17 µM (active) in assay [2]; 2.73 µM (active) in assay [3]; 0.0969 µM (active) in [5]; 0.154 µM (active) in assay [6]; 0.0486 µM (active) in [7]. For the same compound, the Potency in assay [8] is 4.33 µM (active); in [9], 1.22 µM (active); in assay [10], 1.22 µM (active); in assay [12], 15.4 µM (active); in assay [13], 10.9 µM (active). Moreover, the Potency result in [14], in [15], in assay [11] and in assay [17] was “inactive” in each case.

For `COC(=O)c1cc(Oc2ccc(Cl)cc2Cl)ccc1[N+](=O)[O-]`, the Potency result in [1], in assay [2], in assay [4], in assay [14], in assay [5] and in [6] was “inactive” in each case. The Potency result in assay [15], in assay [7], in assay [8], in assay [9], in assay [10] and in assay [11] was “inactive” each time. In addition, the Potency result in assay [17] was “inactive”.

Turning to `CCNc1nc(NC(C)C(C)C)nc(SC)n1` (stereo unspecified), the Potency result in [1], in assay [2], in assay [4], in [14], in [5] and in [6] was “inactive” each time. In addition, the Potency result in assay [15], in [16], in assay [8], in [9], in assay [10] and in [11] was “inactive” in each case. Moreover, the Potency entry in assay [13] was “inactive”. Further, the Potency in [7] was 4.86 µM (active).

For the compound `Cc1c([N+](=O)[O-])cc2c(c1[N+](=O)[O-])C(C)(C)CC2(C)C`, the Potency result in assay [1], in assay [2], in [4], in assay [14], in [5] and in assay [6] was “inactive” in each case. Besides, the Potency entry in assay [15], in assay [7], in [16], in [8], in assay [9] and in assay [10] was “inactive” each time. The Potency result in assay [11], in [17], in assay [12] and in assay [13] was “inactive” throughout.

As for `CCCN`, the Potency entry in assay [1], in [2], in assay [4], in assay [14], in assay [5] and in assay [6] was “inactive” each time. Also, the Potency result in [15], in assay [7], in assay [8], in assay [9], in assay [10] and in assay [17] was “inactive” each time. Moreover, the Potency result in assay [12] and in assay [13] was “inactive” in each case.
